In the library only some 2.7% were active in any assay of this set; here they are far more common.
IDE inh: cellular human IDE inhibition. AID 434962. HEK cells, FAbetaB cleavage, fluorescence polarization. inhibition, % at 5.59 µM. actives 0.41% (n = 320,000);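 active = percent inhibition above the average of all tested compounds plus 3 SD, set per screening campaign, cut at about 16% in these data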;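 note: IDE supplied by intact live HEK cells; FP after avidin binding of uncleaved biotin substrate so inhibition keeps polarization high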
TMEM16A inh: mouse TMEM16A channel inhibition, primary screen; AID 588511; normalized B-score (activity score, 25-100; higher = stronger inhibition) at 10 µM; actives 1.2% (n = 310,000); Q8BHY3; HEK293 TMEM16A/YFP iodide influx fluorescence, ionomycin;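 active = ratio plate-corrected score three or more library SD toward inhibition, starting fluorescence score within five deviations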;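 note: score derived from kinetic fluorescence span divided by baseline fluorescence per well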
TMEM16A act: activates or potentiates the mouse TMEM16A chloride channel | HEK293 TMEM16A/YFP-H148Q/I152L, iodide quench fluorescence; stronger effect = lower value | B-score at 10 µM | actives 0.3% (n = 340,000) | AID 623877;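 active = fluorescence-ratio B-score plate-corrected deviation score at least 3 library SD below zero, with starting fluorescence score within 5 deviations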;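 note: channel opened by trigger with iodide after compound preincubation; score built on the fluorescence ratio of max minus min over baseline; more negative score means more quench and so TMEM16A activation or potentiation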
CHT allo act: allosterically activates the human high affinity choline transporter. Q9GZV3. CHT-expressing cells, membrane potential dye, choline EC20; stronger effect = higher value; LV-AA mutant CHT in HEK293 cells. B-score at 10 µM. actives 0.49% (n = 310,000). AID 488977;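 active = initial fluorescence not abnormally high and integrated response B-score, plate-corrected, over 3 SD above library mean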
Target sequence (Q9GZV3 whole entry, looked up): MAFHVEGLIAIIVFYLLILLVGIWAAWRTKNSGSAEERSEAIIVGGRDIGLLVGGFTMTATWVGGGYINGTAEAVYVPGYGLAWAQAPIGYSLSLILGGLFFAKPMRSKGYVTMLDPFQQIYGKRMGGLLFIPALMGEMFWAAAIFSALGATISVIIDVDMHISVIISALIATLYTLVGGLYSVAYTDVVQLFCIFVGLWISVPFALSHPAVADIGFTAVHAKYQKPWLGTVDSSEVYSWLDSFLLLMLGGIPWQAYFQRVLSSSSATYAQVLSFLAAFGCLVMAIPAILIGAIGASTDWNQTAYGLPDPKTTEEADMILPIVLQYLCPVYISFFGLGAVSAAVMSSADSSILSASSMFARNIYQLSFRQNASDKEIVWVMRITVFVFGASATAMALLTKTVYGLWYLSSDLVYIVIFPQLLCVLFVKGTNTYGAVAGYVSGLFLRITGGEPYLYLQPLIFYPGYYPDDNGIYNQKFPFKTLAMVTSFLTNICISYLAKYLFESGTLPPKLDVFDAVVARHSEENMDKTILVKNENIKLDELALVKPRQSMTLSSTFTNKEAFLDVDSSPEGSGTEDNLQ
IDE act: boosts human insulin-degrading enzyme activity in HEK cells | FAbeta-B cleavage, fluorescence polarization; 0% vehicle, 100% cell-free pure enzyme wells | activation, % at 5.96 µM | actives 0.073% (n = 340,000) | P14735 | AID 493087;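 active = activation above the mean of all tested compounds plus 3 SD, set per screening campaign, cut at about 17% in these data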
CHT block: human CHT choline transport inhibition; Q9GZV3; CHT-expressing cells, membrane potential dye, choline response; stronger effect = lower value; B-score at 10 µM; actives 0.86% (n = 310,000);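 active = B-score over 3 SD under the library average, and starting fluorescence ratio not unusually high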;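 note: choline stimulus applied at its EC90 after an EC20 pre-addition; B-score computed on integrated fluorescence ratio after choline addition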
CHT activ conf: confirmation of human choline transporter (CHT) activators | activation, % at 10 µM | shares compounds with CHT allo act | actives 91% (n = 2,500) | AID 504833 | CHT-expressing cells, membrane potential dye fluorescence (FDSS); % of choline EC20–EC90 response window; HEK293 expressing CHT LV-AA mutant; choline added at its EC20;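 active = primary screen active, with duplicate mean activation above negative control mean plus 3 SD, cut at about 11% in these data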
HEK293 MP dye: activity in parental HEK293 cells lacking CHT; membrane potential dye fluorescence (FDSS); measured after EC20 choline addition; shares compounds with CHT allo act; actives 62% (n = 2,500); ratio readout change at 10 µM, hits read low;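 active = duplicate-averaged ratio beyond 3 SD from buffer wells, up or down, though filed actives are nearly all decreases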
A number is an active result; – = inactive; · = not tested or not shown.

SMILES	IDE inh	TMEM16A inh	TMEM16A act	CHT allo act	IDE act	CHT block	CHT activ conf	HEK293 MP dye
CC1=C(c2ccccc2)SC2=NCCN21	·	–	–	–	–	–	55	-56
CCC(=Nc1ccccc1OC)C1=C(O)CC(c2ccccc2)CC1=O (centres undefined)	–	–	–	12	–	–	32	–
CCOC(=O)c1sc2nccc(N(C)C)c2c1N=CN(C)C	–	–	–	7.16	–	–	60.3	-51.9
COc1ccc(CCNC(=O)c2cccc(NS(=O)(=O)c3ccccc3F)c2)cc1OC	–	–	–	–	–	–	·	·
Cc1nnc2sc(-c3cccc(NC(=O)c4cccnc4)c3)nn12	–	–	–	7.9	–	–	35	-49
CSc1ccc(CN(C)C(=O)CNC(=O)c2ccc3c(c2)OCO3)cc1	–	–	–	–	–	–	·	·
C[C@H]1CN([C@@H](C)CO)C(=O)c2cc(NC(=O)C3CCCCC3)ccc2O[C@H]1CN(C)C(=O)Nc1ccc2c(c1)OCO2	–	·	–	·	–	·	·	·
C[N+](C)(C)CCCCCCCCCC[N+](C)(C)C	–	–	–	7.8	–	–	43	-52
C(=N\Nc1ccc2nncn2n1)/c1ccccn1	–	–	–	–	·	–	24	-54
O=C(NCCc1ccc(F)cc1)c1cc([N+](=O)[O-])ccc1N1CCOCC1	–	–	–	–	–	–	–	–
CN(C(=O)c1cccc(NC(=O)Cc2ccc(NC(=O)C3CCCN(S(=O)(=O)c4cccc([N+](=O)[O-])c4)C3)cc2)c1)C1CCCC1 (centres undefined)	·	·	·	·	–	·	·	·
Cc1cc2c(cc1C)[n+](C)cn2CC(O)COCc1ccccc1 (centres undefined)	–	–	–	–	–	–	48	-35
Cc1sc2c3ccsc3ccc2[n+]1C	–	–	–	10.3	–	–	66.2	–
CN1CCN(CC(=O)Nc2cc(N(C)C)nc3ccccc23)CC1	–	–	–	–	–	–	38.4	-40.3
O=c1nc(N/N=C/c2ccccn2)cn[nH]1	–	–	–	–	–	–	·	·
COc1cc2[nH]c3c(N4CCN(c5ccccn5)CC4)ncnc3c2cc1OC	–	–	–	–	–	–	·	·
Nc1nnc(-c2ccc(F)cc2)s1	–	–	–	–	–	–	·	·
COc1ccc(CNC(=O)c2ccc(S(=O)(=O)N3CC(C)CC(C)C3)cc2)cc1OC (centres undefined)	·	·	–	·	–	·	·	·
CCOc1cccc(C(=O)Nc2cc(-c3nn4c(C)nnc4s3)ccc2C)c1	–	–	–	–	–	–	·	·
COc1ccc(NC(=O)C2CCC(C)(C(=O)O)C2(C)C)cc1 (centres undefined)	–	–	–	–	–	–	·	·
O=[N+]([O-])c1ccc(Cl)c(CN2CCN(c3ncccn3)CC2)c1	–	–	–	–	–	–	·	·
O=C(c1ccco1)N1CCN(c2ccc(Cl)cc2)CC1	–	–	–	–	–	–	·	·
CCOC(=O)C[C@H]1c2ccccc2S(=O)(=O)N1Cc1cccc(C(F)(F)F)c1	–	–	–	–	–	–	17	–
O=[N+]([O-])c1cc(Cl)cc(C2=NCCN2)c1	–	–	–	–	–	–	49	-55
CCCc1cc(C(=O)NCc2cccnc2)no1	–	–	–	–	–	–	·	·
SMILES	IDE inh	TMEM16A inh	TMEM16A act	CHT allo act	IDE act	CHT block	CHT activ conf	HEK293 MP dye
O=C1N(Cc2cccc(Cl)c2)C[C@@H]2C[C@@H](c3ccsc3)N3CCC[C@@]123	–	–	–	–	–	–	28	–
CC1(C)Cc2c(cnn2-c2ccc(F)cc2)C(NC(=O)c2ccco2)C1 (centres undefined)	–	–	–	–	–	–	·	·
Cc1ccc(NS(=O)(=O)c2c(C)[nH]c(C)c2C(=O)N2CCCCC2)c(Cl)c1	–	–	–	–	–	–	·	·
CCc1nc(NCc2ccc3c(c2)OCO3)c2oc3ccccc3c2n1	–	–	–	–	–	–	·	·
CCOC(=O)c1c[nH]c2c(Cl)c(Cl)ccc2c1=O	–	–	–	–	–	–	39	-37
CCCn1nc(C(=O)Nc2ccc3nc(N4CCOCC4)sc3c2)ccc1=O	·	·	–	·	–	·	·	·
CCc1ccccc1NC(=O)CCS(=O)(=O)c1ccc(C)cc1	–	–	–	–	–	–	·	·
CCN1CCN(Cc2cc(=O)oc3ccc(C)cc23)CC1	–	–	–	–	–	–	44	-46
COc1ccc2c(c1)C(CC(=O)NN)CCC2 (centres undefined)	·	·	–	·	–	·	·	·
Cc1nn(CC(=O)OCC(=O)c2ccccc2)c(C)c1[N+](=O)[O-]	–	·	–	·	–	·	·	·
Cc1nc2ccc(Br)cc2c2c1CC(CO)O2 (centres undefined)	–	–	–	6.9	–	–	53	-53
CC(C)(C)N(NC(=O)c1ccccc1)C(=O)c1cccc(C(=O)N(NC(=O)c2ccccc2)C(C)(C)C)c1	–	–	–	8.5	–	–	35	–
O=C(Nc1cccc(NC(=O)c2cccnc2)c1)c1cccnc1	–	–	–	–	–	–	·	·
COc1ccc2c(/C=N/NS(=O)(=O)c3ccc(C)cc3)c[nH]c2c1	–	–	–	–	–	–	·	·
CCN1CCc2nc(NC(=O)C(c3ccccc3)c3ccccc3)sc2C1	–	–	–	–	–	–	17	–
NC1C2CN(c3nc4c(cc3F)c(=O)c(C(=O)O)cn4-c3ccc(F)cc3F)CC12 (centres undefined)	–	–	–	7.92	–	–	60.0	-66.6
NC(=O)COC(=O)c1c2c(nc3ccccc13)CCCC2	–	–	–	–	–	–	·	·
CCC(=O)Nc1sc2c(c1C(N)=O)CCN(C(C)=O)C2	–	–	–	–	–	–	·	·
O=[N+]([O-])c1ccc(N2CCN(c3ccccc3F)CC2)c(S(=O)(=O)N2CCOCC2)c1	–	–	–	6.2	–	–	34	–
Cc1ccc(-n2nnnc2SCC(=O)c2c(N)n(C3CC3)c(=O)[nH]c2=O)c(C)c1	–	·	–	·	–	·	·	·
O=C(c1cccc(Cl)c1)N1CCC2CC1c1cc(N3CCOCC3)ccc12 (centres undefined)	·	·	·	·	–	·	·	·
CN1CCN(Cc2cc(=O)oc3cc4c(cc23)CCC4)CC1	–	–	–	–	–	–	22	-49
CCN(CC)S(=O)(=O)c1cnccc1N1CCN(c2cccc(Cl)c2)CC1	–	–	–	9.3	–	–	13	–
Cc1ccc(-c2nn3c(C)nnc3s2)cc1NC(=O)c1cccnc1	–	–	–	8.3	–	–	59	-54
CN(C(=O)c1ccc(-c2nn(C)c(=O)c3ccccc23)cc1)C1CCCCC1	–	–	–	–	–	–	·	·

High-throughput results deposited in PubChem BioAssay by several laboratories.
